# In the library only some 27% were active in any assay of this set; here they are far more common.
# CYP2C9 inhib = blockers of cytochrome P450 2C9 activity – biochemical, luminescence, ADME assay, primary screen; P11712; CYP2C9 Supersomes, luciferin-H conversion; inhibition, % at 5 µM; actives 20% (n = 96,000); AID 777, 2007;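 active means blocking of liver enzyme CYP2C9 beyond about 50% at 5 µM, limit read from the data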
# CYP2C19 inh = blockers of cytochrome P450 2C19 activity – biochemical, luminescence, ADME assay, primary screen. CYP2C19 Supersomes, luciferin-H EGE luminescence, 30 min. AID 778, 2007. P33261. inhibition, % at 5 µM. actives 21% (n = 96,000);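 active means CYP2C19 inhibition above a set limit at 5 µM in the primary screen, cut at about 50% in these data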;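 further: plate controls were negative control wells for no effect and 2.5 mM tranylcypromine positive control for full effect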
# EphB4 antag = EphB4-ephrin-B2 interaction antagonists, primary screen, biochemical, TNYL-RAW peptide probe, fluorescence polarization; Ephrin type-B receptor 4 (Homo sapiens), P54760; EphB4 LBD / TNYL-RAW-Alexa532 peptide; inhibition, % at 7 µM; actives 0.15% (n = 97,000);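 active means inhibition above the screen-wide mean inhibition plus 3 SD, cut at about 15% in these data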;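 further: 0% = DMSO wells and 100% = excess unlabeled TNYL-RAW peptide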
# CYP2C9 activ = human CYP2C9 activators, primary screen, biochemical, luminescence; actives 1.4% (n = 96,000); AID 1024, 2008; Cytochrome P450 2C9 (Homo sapiens), P11712; recombinant CYP2C9, luciferin-H conversion; hits give high values; factor 1 = untreated enzyme, 0 = blocked; activation factor at 5 µM;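 active means activation factor of 2 or more for CYP2C9 at a 5 µM dose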;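 further: 0 = sulfaphenazole-blocked wells and 1 = vehicle-only wells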
# CYP2C19 activ = human CYP2C19 activators, primary screen, biochemical, luminescence; Cytochrome P450 2C19 (Homo sapiens), P33261; recombinant CYP2C19, luciferin-H EGE luminescence; hits give high values; 0 = fully inhibited enzyme, 1 = untreated enzyme; activation factor at 5 µM; 96,000 tested, under 10 active; AID 1025, 2008;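 active means activation factor of at least 2 at 5 µM in the primary screen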;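 further: 0 = wells with 2.5 mM tranylcypromine and 1 = vehicle-only wells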
# * hit, by the source's call; . = not tested or not shown.
SMILES,CYP2C9 inhib,CYP2C19 inh,EphB4 antag,CYP2C9 activ,CYP2C19 activ
O=C(NC1CCCC1)C(c1ccccc1)N(Cc1ccc2c(c1)OCO2)C(=O)Cc1cccs1 (stereo not drawn),.,.,-8,.,.
O=C(CNC(=O)/C(=C\c1ccc(F)cc1)NC(=O)c1ccccc1)OCc1ccccc1,34,71*,-15,0.7,0.3
O=C(CCc1c[nH]c2ccccc12)NCC1CCCO1 (stereo not drawn),-206,89*,2,3.1*,0.1
CCCCCn1c(=O)c(C(=O)OCC)c(O)c2ccccc21,4,-4,.,1,1
CCOc1ccccc1C(=O)NCc1ccc2c(c1)OCO2,42,98*,1,0.6,0
COc1ccc(NC(=O)CSC2CC(=O)N(c3ccc4c(c3)OCCO4)C2=O)cc1 (stereo not drawn),27,48,.,0.7,0.5
COc1ccccc1C(=O)O/N=C1/CCCc2c1ccc(OC)c2[N+](=O)[O-],51*,85*,-5,0.5,0.1
Cc1cc(NC(=O)c2cnn3cccnc23)no1,-1,4,7,1,1
O=C(CCN(CCO)Cc1ccccc1)Nc1ccc(Br)cc1,63*,69*,2,0.4,0.3
Brc1ccc2ncnc(Nc3cccc4ccccc34)c2c1,59*,80*,-4,0.4,0.2
Cc1cccc(C(=O)O/N=C/c2c(N3CCOCC3)n(C)c3ccccc23)c1,85*,31,2,0.1,0.7
CN(C1CCCCC1)S(=O)(=O)c1ccc(NC(=O)CCC(=O)O)cc1,.,.,2,.,.
COc1ccc(NC(=O)N2CCN(c3nc(-c4cccc(OC)c4)cs3)CC2)cc1,.,.,11,.,.
Cc1ccc(C(=O)CC(C(=O)O)c2cn(CCC#N)c3ccccc23)cc1 (stereo not drawn),40,8,-8,0.6,0.9
Cc1cc(C)c(S(=O)(=O)NCCn2ccc3ccccc32)c(C)c1,87*,49,6,0.1,0.5
Cc1cccc(NC(=O)Cc2coc3ccc4ccccc4c23)n1,-127,88*,10,2.3*,0.1
O=C(c1ccccc1Nc1ccc(SC(F)F)cc1)N1CCCCC1,53*,88*,-9,0.5,0.1
Cc1ccc(NC(=O)CN(C)S(=O)(=O)c2cccc3cccnc23)cc1,78*,41,2,0.2,0.6
CSc1nc(-c2ccccc2)nc2[nH]ccc(=O)c12,.,.,4,.,.
CC1CCN(c2ccccc2NC(=O)c2ccc(F)cc2)CC1,22,7,-2,0.8,0.9
COc1ccc(C(=O)c2c(C)oc3ccc(O)c(CN4CCOCC4)c23)cc1,34,50,-2,0.7,0.5
O=C(Nc1nc2ccccc2s1)C1CCCN1S(=O)(=O)c1ccc(Cl)cc1 (stereo not drawn),97*,96*,-6,0,0
CS(=O)(=O)Nc1ccccc1C(=O)N1CCCC1,14,7,2,0.9,0.9
O=C(Nc1cccc(Cl)c1)N1CCN(C/C=C/c2ccccc2)CC1,62*,42,.,0.4,0.6
CCc1ccc2[nH]c(=O)c(C(c3nnnn3CCOC)N3CCN(c4ccc(F)cc4)CC3)cc2c1 (stereo not drawn),69*,96*,0,0.3,0
SMILES,CYP2C9 inhib,CYP2C19 inh,EphB4 antag,CYP2C9 activ,CYP2C19 activ
Cc1noc(C)c1CSCC(=O)N1CCN(c2ccc(F)cc2)CC1,46,63*,-8,0.5,0.4
Cc1ccc(NC(=O)CSc2nc(NS(=O)(=O)c3ccccc3)cc(=O)[nH]2)cc1,61*,23,2,0.4,0.8
C/C(=N\N=C(/N)SC1CC(=O)N(c2cccc(Cl)c2)C1=O)c1cccs1 (stereo not drawn),61*,-5,5,0.4,1
Cc1ccnc(NC(=O)CCC(=O)N(CC(=O)NC2CCCCC2)c2cccc(C)c2C)c1,56*,42,2,0.4,0.6
CN1C(=O)C2(C(C#N)=C(N)N(c3cc(Cl)cc(Cl)c3)C3=C2C(=O)CC(C)(C)C3)c2ccccc21 (stereo not drawn),19,0,1,0.8,1
CC(C)NC(=O)c1ccc2c(c1)N(CC(=O)N1CCOCC1)C(=O)C(C)(C)O2,15,8,-1,0.8,0.9
COCCNC(=O)c1c(N)n(-c2cccc(C)c2)c2nc3ccccc3nc12,25,30,6,0.8,0.7
Cc1sc2ncn(-n3c(C)ccc3C)c(=O)c2c1C,18,47,-8,0.8,0.5
CC1=CC(C)(C)N(S(=O)(=O)c2ccc(C)cc2)c2ccccc21,62*,44,5,0.4,0.6
CCCOC(=O)Nc1cc(OC)c(Cl)cc1OC,47,89*,-2,0.5,0.1
O=C(Nc1ccc(Cl)cc1)N(CCCN1CCOCC1)Cc1cccs1,48,84*,9,0.5,0.2
CC(Oc1ccc(F)cc1)C(=O)Nc1ccc2ccccc2c1 (stereo not drawn),23,4,5,0.8,1
CCn1c(CCNC(=O)c2cccs2)nnc1SCC(=O)Nc1nc(-c2ccccc2)cs1,.,.,0,.,.
COc1ccc(CCN=CC2=C(O)CCCC2=O)cc1OC,-12,-10,0,1.1,1.1
O=C(C1CCCN(c2nnc(-n3cccc3)s2)C1)N1CCN(c2ccccc2)CC1 (stereo not drawn),49,68*,1,0.5,0.3
O=C(c1cccs1)N1CCN(Cc2nc3ccccc3c(=O)[nH]2)CC1,2,-4,-1,1,1
CCOC(=O)C1=C(C)N(CCO)C(=O)NC1c1cccc(O)c1 (stereo not drawn),-6,-14,-4,1.1,1.1
COC(=O)c1ccc(CN(C(C)=O)c2ccccc2)o1,2,69*,-3,1,0.3
CCc1cccc2c(C(=O)COC(=O)c3nn(C)c(=O)c4ccccc34)c[nH]c12,88*,94*,3,0.1,0.1
O=C1CC(C(=O)N(c2cccc(F)c2)C(C(=O)NC2CCCC2)c2ccccn2)CS1 (stereo not drawn),-2,6,1,1,0.9
COc1ccc(N2CCN(S(=O)(=O)c3ccc(C(=O)NC4CCCC4)cc3)CC2)cc1,.,.,-8,.,.
CC(NC(=O)COc1ccccc1)C1COc2ccccc2O1 (stereo not drawn),.,.,1,.,.
CCS(=O)(=O)Nc1c(C)n(C)n(-c2ccccc2)c1=O,9,12,-4,0.9,0.9
O=S(=O)(c1cccc2ccccc12)N1CCSC1,-416,38,.,5.2*,0.6
C=CCn1c(NCCO)nc2sc3c(c2c1=O)CCC3,9,13,.,0.9,0.9
Cc1cccc(-n2c(N)cc(=O)nc2SCC(=O)Nc2ccccc2)c1,-25,14,-8,1.3,0.9
c1ccc2c(c1)nnn2-c1ncnc2sc3c(c12)CCCC3,-107,11,3,2.1*,0.9
Cc1ccc(NC(=O)c2onc(C)c2Cl)cc1,12,-1,-12,0.9,1
O=C(NC(NNc1ccc([N+](=O)[O-])cc1)(C(F)(F)F)C(F)(F)F)c1ccccc1Cl,53*,45,-4,0.5,0.6
